# In the supplement of paper PMC3342239:
# Structures can show the parent of a compound that is named as a salt.
# Test system: Saccharomyces cerevisiae
# Experiment: fraction of cells in G1 phase (DNA content, flow cytometry); higher = more cells with unreplicated DNA (G1 delay)
# Details: temperature: 30 C; YPD; BY4741 PDR5+ SNQ2+; drug added to: actively dividing cells; 4.33 h
# Description: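 S. cerevisiae cultures in YPD at 30°C were treated with each drug of the Enzo FDA-approved library at 20 µg/ml (final µM given per drug). Cells were fixed after 6–7 h (S1) or 6 h (S2), or after 4.33 h for BY4741 (S3), then stained with SYTOX Green. %G1 is the Dean-Jett-Fox G1 peak area divided by the G1+G2/M peak areas, written as a fraction and averaged over at least two independent experiments. DMSO reference: mean ~0.49; >0.60 is called High G1 and <0.3876 Low G1. Scale: lower means mitotic delay.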
row,SMILES,fraction of cells in G1 phase
1,CO[C@H]1C[C@@H]2CC[C@@H](C)[C@@](O)(O2)C(=O)C(=O)N2CCCC[C@H]2C(=O)O[C@H]([C@H](C)C[C@@H]2CC[C@@H](O)[C@H](OC)C2)CC(=O)[C@H](C)/C=C(\C)[C@@H](O)[C@@H](OC)C(=O)[C@H](C)C[C@H](C)/C=C/C=C/C=C/1C [Rapamycin] (21.8771 µM),0.625
2,O=C1CCc2ccc(OCCCCN3CCN(c4cccc(Cl)c4Cl)CC3)cc2N1 [Aripiprazole] (44.6034 µM),0.411
3,Fc1ccc(C(c2ccc(F)cc2)N2CCN(C/C=C/c3ccccc3)CC2)cc1 [Flunarizine-2HCl] (41.8936 µM),0.442
4,CC(=O)OCC1OC([S-])C(OC(C)=O)C(OC(C)=O)C1OC(C)=O.CC[PH+](CC)CC.[Au+] (stereo not given) [Auranofin] (29.4771 µM),0.52
5,COC(=O)[C@H](c1ccccc1Cl)N1CCc2sccc2C1 [Clopidogrel sulfate] (62.1449 µM),0.459

# Same assay, conditions: temperature: 30 C; YPD; JTY2953 pdr5 snq2 (sensitized); drug added to: actively dividing cells; 6 h
row,SMILES,fraction of cells in G1 phase
1,CO[C@H]1C[C@@H]2CC[C@@H](C)[C@@](O)(O2)C(=O)C(=O)N2CCCC[C@H]2C(=O)O[C@H]([C@H](C)C[C@@H]2CC[C@@H](O)[C@H](OC)C2)CC(=O)[C@H](C)/C=C(\C)[C@@H](O)[C@@H](OC)C(=O)[C@H](C)C[C@H](C)/C=C/C=C/C=C/1C [Rapamycin] (21.8771 µM),0.788
2,C=C1/C(=C\C=C2/CCC[C@]3(C)[C@@H]([C@H](C)/C=C/[C@@H](O)C4CC4)CC[C@@H]23)C[C@@H](O)C[C@@H]1O [Calcipotriene] (48.471 µM),0.375
3,O=C1CCc2ccc(OCCCCN3CCN(c4cccc(Cl)c4Cl)CC3)cc2N1 [Aripiprazole] (44.6034 µM),0.762
4,OCCN1CCN(CCCN2c3ccccc3Sc3ccc(C(F)(F)F)cc32)CC1 [Fluphenazine 2HCl] (45.711 µM),0.327
5,Fc1ccc(C(c2ccc(F)cc2)N2CCN(C/C=C/c3ccccc3)CC2)cc1 [Flunarizine-2HCl] (41.8936 µM),0.761
6,COc1ccc(-c2cc(=S)ss2)cc1 [Anethole-trithione (anetholtrithion)] (83.2062 µM),0.486
7,CCN(CC)CCOc1ccc(C(=C(Cl)c2ccccc2)c2ccccc2)cc1 [Clomiphene citrate] (49.2645 µM),0.388
8,CC(=O)OCC1OC([S-])C(OC(C)=O)C(OC(C)=O)C1OC(C)=O.CC[PH+](CC)CC.[Au+] (stereo not given) [Auranofin] (29.4771 µM),0.959
9,COC(=O)[C@H](c1ccccc1Cl)N1CCc2sccc2C1 [Clopidogrel sulfate] (62.1449 µM),0.719

# Same assay, conditions: temperature: 30 C; YPD; JTY2953 pdr5 snq2 (sensitized); drug added to: cultures diluted from stationary phase; 6-7 h
row,SMILES,fraction of cells in G1 phase
1,Cc1cnc(C(=O)O)c[n+]1[O-] [Acipimox] (129.764 µM),0.493
2,CC(=O)OCC(CCn1cnc2cnc(N)nc21)COC(C)=O [Famciclovir] (62.2396 µM),0.505
3,CO[C@H]1C[C@@H]2CC[C@@H](C)[C@@](O)(O2)C(=O)C(=O)N2CCCC[C@H]2C(=O)O[C@H]([C@H](C)C[C@@H]2CC[C@@H](O)[C@H](OC)C2)CC(=O)[C@H](C)/C=C(\C)[C@@H](O)[C@@H](OC)C(=O)[C@H](C)C[C@H](C)/C=C/C=C/C=C/1C [Rapamycin] (21.8771 µM),0.701
4,Cc1cn([C@H]2C[C@H](N=[N+]=[N-])[C@@H](CO)O2)c(=O)[nH]c1=O [3'-azido-3'-deoxythymidine] (74.8374 µM),0.488
5,C=C1/C(=C\C=C2/CCC[C@]3(C)[C@@H]([C@H](C)/C=C/[C@@H](O)C4CC4)CC[C@@H]23)C[C@@H](O)C[C@@H]1O [Calcipotriene] (48.471 µM),0.634
6,CCN(CC)CCNC(=O)c1cc(Cl)c(N)cc1OC [Metoclopramide HCl] (66.7104 µM),0.493
7,O=C1CCc2ccc(OCCCCN3CCN(c4cccc(Cl)c4Cl)CC3)cc2N1 [Aripiprazole] (44.6034 µM),0.854
8,CCCCC[C@H](O)/C=C/[C@@H]1[C@@H](C/C=C\CCCC(=O)O)[C@@H](O)C[C@H]1O [Dinoprost] (56.4189 µM),0.523
9,OCCN1CCN(CCCN2c3ccccc3Sc3ccc(C(F)(F)F)cc32)CC1 [Fluphenazine 2HCl] (45.711 µM),0.862
10,CCN(CC)CC(=O)Nc1c(C)cccc1C [Lidocaine] (73.8552 µM),0.499
11,O=C(O)c1cc(=O)c2c(OCC(O)COc3cccc4oc(C(=O)O)cc(=O)c34)cccc2o1 [Disodium cromoglycate] (39.0365 µM),0.529
12,C#C[C@]1(O)CC[C@H]2[C@@H]3CCC4=CC(=O)CC[C@@H]4[C@H]3CC[C@@]21CC [Levonorgestrel] (64.009 µM),0.509
13,CN(C)CCC(c1ccc(Cl)cc1)c1ccccn1 (stereo not given) [Chlorpheniramine maleate] (72.7812 µM),0.452
14,CC(C)[C@H](N)C(=O)OCCOCn1cnc2c(=O)nc(N)[nH]c21 [Valaciclovir] (61.6633 µM),0.465
15,Fc1ccc(C(c2ccc(F)cc2)N2CCN(C/C=C/c3ccccc3)CC2)cc1 [Flunarizine-2HCl] (41.8936 µM),0.605
16,CCN1CCN(C(=O)N[C@@H](C(=O)N[C@@H]2C(=O)N3C(C(=O)O)=C(CSc4nnnn4C)CS[C@H]23)c2ccc(O)cc2)C(=O)C1=O [Cefoperazone acid] (30.9752 µM),0.487
17,C[C@@H](O)[C@H]1C(=O)N2C(C(=O)O)=C(SCCNC=N)C[C@H]12 [Imipenem] (66.8112 µM),0.486
18,O=C(O[C@@H]1C[C@@H]2C[C@H]3C[C@H](C1)N2CC3=O)c1c[nH]c2ccccc12 [Dolasetron] (61.6555 µM),0.494
19,COc1ccc(-c2cc(=S)ss2)cc1 [Anethole-trithione (anetholtrithion)] (83.2062 µM),0.735
20,CCn1cc(C(=O)O)c(=O)c2cc(F)c(N3CCN(C)CC3)cc21 [Pefloxacine mesylate] (59.9942 µM),0.465
21,C[C@](N)(Cc1ccc(O)c(O)c1)C(=O)O [Methyldopa] (94.6883 µM),0.412
22,CC(=O)Oc1ccccc1C(=O)O [Acetylsalicylic acid] (111.011 µM),0.49
23,O=c1[nH]c(=O)n([C@H]2C[C@H](O)[C@@H](CO)O2)cc1I [Idoxuridine] (56.4808 µM),0.515
24,CCN(CC)CCOc1ccc(C(=C(Cl)c2ccccc2)c2ccccc2)cc1 [Clomiphene citrate] (49.2645 µM),0.88
25,CC(=O)OCC1OC([S-])C(OC(C)=O)C(OC(C)=O)C1OC(C)=O.CC[PH+](CC)CC.[Au+] (stereo not given) [Auranofin] (29.4771 µM),0.709
26,COC(=O)[C@H](c1ccccc1Cl)N1CCc2sccc2C1 [Clopidogrel sulfate] (62.1449 µM),0.642
